DT40 TDP1 CPT = qHTS for Inhibitors of human tyrosyl-DNA phosphodiesterase 1 (TDP1): qHTS in cells in presence of CPT; Potency, µM (doses to about 46.2 µM), hits mostly inhibitors; 420,000 compounds, 12% hits; chicken DT40 Tdp1-/-;hTDP1 cells + 20 nM CPT, ATP luminescence, 48 h; further: nearly all actives have a fitted effect of over 55% in size
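Chicken DT40 Tdp1-/- cells complemented with human TDP1, 400 cells/well, exposed to compounds plus 20 nM camptothecin for at least 48 h at 37 C; viability read as ATP content by CellTiter-Glo luminescence.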
TDP1 cell noCPT = qHTS for Inhibitors of human tyrosyl-DNA phosphodiesterase 1 (TDP1): qHTS in cells in absence of CPT; 420,000 compounds, 15% hits; DT40 Tdp1-/- hTDP1 cells, no CPT, ATP luminescence, 48 h; Potency, µM (highest dose often 46.2 µM), hits mostly inhibitors; further: nearly all actives have a fitted effect of over 55% in size
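Chicken DT40 Tdp1-/- cells complemented with human TDP1, screened without camptothecin (DMSO vehicle only), 400 cells/well. Compounds pin-transferred, cells incubated at 37 °C for at least 48 hr. Growth read as ATP-dependent luminescence (CellTiter-Glo, 30 min at RT).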
ClpP mod = qHTS Assay for Activators of ClpP; purified B. subtilis ClpP, FRET peptide cleavage, 20 min; Potency, µM (titrated, usually from 57.5 µM); 340,000 compounds, 1.9% hits; AID 651965, 2013; active means well fitted falling curve with a large enough effect; inconclusive means small, poorly fitted or top-dose-only effect; inactive means no such curve, though single readings can be large or run the other way; further: the source files actives as falling curves though it sought activators and does not explain the sign; nearly all actives have a fitted effect of over 65% in size
Target sequence (P80244 whole entry, looked up): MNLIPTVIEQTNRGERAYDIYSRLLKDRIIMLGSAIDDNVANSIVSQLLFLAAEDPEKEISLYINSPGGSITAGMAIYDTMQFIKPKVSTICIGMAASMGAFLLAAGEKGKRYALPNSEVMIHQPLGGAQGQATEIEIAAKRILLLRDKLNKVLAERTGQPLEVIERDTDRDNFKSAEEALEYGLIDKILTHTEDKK
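FRET quenching reversal measured ClpP activation: 10 microg/mL B. subtilis ClpP at pH 8 with the FRET-FV decapeptide, read at 430 nm after 320 nm excitation. The 20-min minus 0-min signal was scaled between DMSO/no-enzyme wells and ADEP (5.8 microM final).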
TDP1 inh = qHTS Assay for Inhibitors of Tyrosyl-DNA Phosphodiesterase (TDP1) | Tyrosyl-DNA phosphodiesterase 1 (Homo sapiens), Q9NUW8 | recombinant TDP1, AlphaScreen DNA substrate cleavage | Potency, µM (doses to about 130 µM), hits mostly inhibitors | 350,000 compounds, 0.28% hits; further: nearly all actives have a fitted effect of over 40% in size
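Enzyme-compound mixtures sat 15 min at room temperature, followed by a 5 min reaction with 15 nM final substrate and 10 min with AlphaScreen beads. Recombinant human Tdp1 was used at 1 nM final.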
Hits are given with their value; 0 = inactive; ? = inconclusive; - = no result shown; [ ] = another dose, or the depositor's remark. Compounds with a hit are over-represented: about 17% of the library has one in this group of screens. Unless noted, the call rests on the fitted dose curve; in most records, active means well fitted curve in the direction sought with a large enough effect; inconclusive means small, poorly fitted or top-dose-only effect, or another doubt; inactive means no such curve, though single readings can be large; an effect the other way counts as inactive or inconclusive.

SMILES	DT40 TDP1 CPT	TDP1 cell noCPT	ClpP mod	TDP1 inh
O=C(c1ccncc1)N1CCN(c2cc(-c3ccccc3)nc3cc(-c4cccc(Cl)c4)nn23)CC1	12µM	7.3µM	0	-
Cc1ccc(OCCCSc2ncccn2)cc1C	0	0	0	0
Clc1ccc(CN2C3=NCCN3c3ccccc32)cc1Cl	?	16.4µM	0	0
CCCCN(C)C(=O)c1nc2ccccn2c1CN1CCC[C@H]1CO	0	0	-	-
COc1ccc(C(=O)C[n+]2ccc(Cl)c3ccc(Cl)cc32)cc1	7.9µM	7.9µM	0	-
Cc1ccc(-c2nc(C3CCN(S(=O)(=O)c4ccc(C(F)(F)F)cc4)CC3)no2)cc1	0	0	0	0
CN(C)C(CNC(=O)c1ccc2c(=O)n(-c3ccccc3F)c(=S)[nH]c2c1)Cc1ccccc1 (stereo not drawn)	26µM	18µM	0	0
COC(=O)c1nnc(C(=O)N(C)Cc2ccccc2)c2[nH]c3ccccc3c12	-	-	-	0
COc1ccc(CNC(=O)CCc2nc(-c3ccc(C)cc3)no2)c(OC)c1	?	?	0	0
O=C(CCSc1ccc(F)cc1)NNC(=O)c1ccccc1Cl	0	0	0	0
CCC1CCCCN1C(=O)c1cc(COc2ccc(-n3cncn3)cc2)on1 (stereo not drawn)	18µM	16µM	0	0
O=C(CCC1CCN(C(=O)c2ccco2)CC1)NCc1ccc(F)cc1	0	0	0	0
COCCN1C(=O)C(=O)/C(=C(/O)c2ccc3c(c2)OCCO3)C1c1ccc(C(=O)OC)cc1 (stereo not drawn)	0	0	0	0
CN(C)/C=C(\C#N)S(=O)(=O)c1ccc(Cl)cc1	0	0	0	-
Cc1ccc(CNC(=O)c2ccc3c(O)c(S(=O)(=O)c4ccc(Cl)cc4)c(=O)[nH]c3c2)cc1	0	0	0	0
O=c1cc(CSc2ccccc2)[nH]c2ccccc12	25.9µM	?	0	-
Cc1ccc(C)c(-c2[nH]ncc2CN2CCCC(CO)(Cc3ccccc3C)C2)c1 (stereo not drawn)	7.3µM	13µM	-	0
O=C(Nc1ccc2oc(-c3ccccc3)nc2c1)C1CCCO1 (stereo not drawn)	0	?	0	0
O=C(COC(=O)C1CCC1)NCc1ccc(Cl)cc1Cl	0	0	0	-
O=C(c1ccc2c(c1)N(Cc1cccc(Cl)c1)C(=O)c1ccccc1S2(=O)=O)N1CCC(Cc2ccccc2)CC1	4.11µM	4.11µM	0	0
CC1CC(C)CN(CCCNC(=O)CN2C(=O)COc3ccc(S(=O)(=O)N4CCOCC4)cc32)C1 (stereo not drawn)	0	0	0	0
CCOC(=O)c1ccc(N2C(=O)c3n[nH]c(-c4cccs4)c3C2c2ccc(C(C)C)cc2)cc1 (stereo not drawn)	?	16.4µM	0	0
CCn1c2ccccc2c2cc(NS(=O)(=O)c3ccccc3C)ccc21	?	21µM	0	0
O=C(COc1cc(Cl)c(Cl)cc1Cl)Nc1ccc([N+](=O)[O-])cc1Cl	?	?	0	0
CC1C(=O)N(Cc2cn(Cc3ccco3)nn2)CCS(=O)(=O)N1Cc1ccc(-c2ccccc2)cc1 (stereo not drawn)	?	18.4µM	0	-
SMILES	DT40 TDP1 CPT	TDP1 cell noCPT	ClpP mod	TDP1 inh
O=C(/C=C/[C@H]1O[C@@H](n2ccc(=O)[nH]c2=O)[C@H](O)[C@@H]1O)NCCN1CCCC1	0	0	0	-
Cc1ccc2nc3n(c(=O)c2c1)-c1cc2ccccc2cc1C(=O)NC3CC(C)C (stereo not drawn)	16µM	16µM	0	-
CCc1ccccc1NC(=O)CN(C)C(=O)CSc1nn(-c2ccc(F)cc2)c(=S)s1	0	0	0	0
O=C(CCC(=O)c1ccccc1)Nc1ccccc1	0	0	-	-
CCc1ccc(-n2c(SCc3c(C)noc3C)nnc2-c2ccncc2)cc1	21µM	?	0	0
CCOC(=O)c1c(C)c(C(=O)OCC)n(C)c1C	0	0	-	0
CN1CCN(Cc2cccc(Oc3ccccc3)c2)CC1	0	?	0	0
COCCN(CCOC)c1ncc(Cl)c(C(=O)c2c(C)cc3ccccn23)n1	?	21µM	0	0
Cc1cccc(C)c1NC(=O)C1(C)CN(S(C)(=O)=O)CC(=O)N1Cc1cccc(F)c1 (stereo not drawn)	0	0	0	-
COc1ccc(-c2sc3ccc(N4CCOCC4)cc3c2C#CC2(O)CCCCC2)cc1	?	?	25µM	0
CC(=O)Nc1ccc(NC(=O)C(C)OC(=O)CNS(=O)(=O)c2ccc(Br)cc2Cl)cc1 (stereo not drawn)	0	23µM	0	0

Assay outcomes deposited in PubChem BioAssay by National Center for Advancing Translational Sciences (NCATS).
